Assay results: PubChem BioAssay (EPA / NIEHS)
Inconclusive results are not listed. Activity calls are given as the source filed them. How the source made its calls, unless noted: active means hit-call score of the fitted dose curve at least 0.9, where 1 is the maximum; inactive means score below 0.9.

How the values were obtained:
[1] = ATG_NFI_CIS: Attagene CIS-FACTORIAL HepG2 Assay for human Nuclear Factor I (NFI) (AID 2282989); settings: HepG2 cis-regulatory reporter, NFI response element transcription; actives raise or lower the signal
Outline: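 Transfected HepG2 liver cells, exposed 24 h, supplied total RNA for oligo(dT) reverse transcription and reporter-specific PCR. Labelled, HpaI-cut fragments were sized by capillary electrophoresis; DMSO set the baseline for bidirectional fitting.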

[2] = molecular target: Myc proto-oncogene protein (Homo sapiens) (UniProt P01106); assay: ATG_Myc_CIS: Attagene CIS-FACTORIAL HepG2 Assay for human Myelocytomatosis (Myc) Proto-Oncogene Transcription Factor (AID 2282990); settings: HepG2, Attagene cis-reporter transcription factor activity; actives raise or lower the signal
Chain of Myc proto-oncogene protein (Homo sapiens) (P01106 whole entry, looked up): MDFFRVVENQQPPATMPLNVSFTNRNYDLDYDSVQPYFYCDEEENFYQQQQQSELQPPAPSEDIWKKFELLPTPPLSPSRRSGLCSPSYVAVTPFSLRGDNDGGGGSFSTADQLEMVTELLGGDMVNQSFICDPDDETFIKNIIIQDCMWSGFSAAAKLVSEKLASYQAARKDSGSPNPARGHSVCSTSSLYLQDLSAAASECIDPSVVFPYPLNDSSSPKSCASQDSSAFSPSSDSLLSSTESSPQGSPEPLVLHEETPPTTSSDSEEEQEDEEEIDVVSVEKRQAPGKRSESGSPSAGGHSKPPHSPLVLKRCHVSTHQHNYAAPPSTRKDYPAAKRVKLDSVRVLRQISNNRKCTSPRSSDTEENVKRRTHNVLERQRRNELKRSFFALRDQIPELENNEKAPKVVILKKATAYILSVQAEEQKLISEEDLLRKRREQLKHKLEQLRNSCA
Outline: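 DMSO-normalised, bidirectionally fitted reporter mRNA signal. HepG2 cells transfected with cis reporter constructs, treated 24 h; transcripts detected by RT-PCR, 6-FAM primer extension and CE.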

[3] = ATG_NRF2_ARE_CIS: Attagene CIS-FACTORIAL HepG2 Assay for human Nuclear Factor Erythroid 2 Related Factor 2 (NFR2) response to Antioxidant Response Elements (ARE) (AID 2282992); settings: HepG2 Attagene ARE/NRF2 reporter, transcription factor activity; actives raise or lower the signal;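 on AC50: reporter mRNA level measured by RT-PCR and capillary electrophoresis fluorescence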
Outline: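 Multiplexed reporter mRNA profiling in HepG2 after a 24 h chemical exposure. Curves fitted in both directions relative to DMSO negative control.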

[4] = ATG_Oct_MLP_CIS: Attagene CIS-FACTORIAL HepG2 Assay for human Octamer-Binding Transcription Factor (Oct) (AID 2282993); settings: HepG2 Attagene cis-factorial Oct reporter, mRNA; actives raise or lower the signal
Outline: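 Using HepG2 cells bearing transfected cis-reporter constructs, mRNA induction was read after 24 h by fluorescent RT-PCR and capillary electrophoresis, with DMSO defining baseline for gain- or loss-of-signal fits.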

[5] = molecular target: Cellular tumor antigen p53 (Homo sapiens) (UniProt P04637); assay: ATG_p53_CIS: Attagene CIS-FACTORIAL HepG2 Assay for human p53 Transcription Factor (AID 2282994); settings: HepG2 p53 cis-element reporter, Attagene mRNA; actives raise or lower the signal
Chain of Cellular tumor antigen p53 (Homo sapiens) (P04637 whole entry, looked up): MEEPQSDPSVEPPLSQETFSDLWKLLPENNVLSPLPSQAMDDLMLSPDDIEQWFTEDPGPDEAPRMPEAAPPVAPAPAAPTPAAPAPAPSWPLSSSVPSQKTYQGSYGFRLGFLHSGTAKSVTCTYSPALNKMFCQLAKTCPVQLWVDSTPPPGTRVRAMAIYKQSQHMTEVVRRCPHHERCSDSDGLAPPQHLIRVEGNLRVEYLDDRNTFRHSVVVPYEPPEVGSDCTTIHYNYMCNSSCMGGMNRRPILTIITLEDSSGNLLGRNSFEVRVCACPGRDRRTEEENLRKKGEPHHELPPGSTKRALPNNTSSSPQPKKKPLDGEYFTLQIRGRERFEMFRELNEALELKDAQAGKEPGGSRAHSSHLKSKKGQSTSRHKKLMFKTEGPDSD
Outline: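 Multiplexed reporter mRNA assay in human HepG2 liver cells; cis-regulated units report endogenous factor activity. Values come from bidirectional curve fitting against DMSO negative control after 24 h treatment.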

[6] = BSK_3C_TissueFactor: BioMAP Diversity Plus: 3C Assay for Tissue Factor Biomarker Activity (AID 2282997); settings: BioMAP 3C HUVEC, tissue factor biomarker readout; actives raise or lower the signal
Outline: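 Values derive from bidirectional curve fitting against DMSO of Tissue Factor ELISA signals, taken 24 h after dosing primary human umbilical vein endothelial cells.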

[7] = BSK_3C_uPAR: BioMAP Diversity Plus: 3C Assay for Urokinase-type plasminogen activator receptor (uPAR) Biomarker Activity (AID 2282998); settings: BioMAP 3C HUVEC, uPAR biomarker ELISA; actives raise or lower the signal
Outline: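 In this endothelial cell-based assay, human umbilical vein primary cells were treated with chemicals and harvested at 24 h. uPAR was quantified using ELISA, with gains or losses fitted relative to DMSO controls.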

[8] = BSK_3C_VCAM1: BioMAP Diversity Plus: 3C Assay for Vascular cell adhesion molecule 1 (VCAM1) Biomarker Activity (AID 2282999); settings: BioMAP 3C HUVEC, VCAM1 ELISA, cytokine-stimulated; actives raise or lower the signal
Outline: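 Human umbilical vein endothelial cells were dosed with compound for 24 h, after which cell-surface VCAM-1 was quantified by ELISA. Bidirectional curve fitting used DMSO as negative control and activity baseline.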

[9] = BSK_4H_Eotaxin3: BioMAP Diversity Plus: 4H Assay for Eotaxin 3 Biomarker Activity (AID 2283000); settings: primary human endothelial cells (HUVEC); actives raise or lower the signal
Outline: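 Endothelial primary cells (human umbilical vein) exposed to compound for 24 h. ELISA detection of Eotaxin-3.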

[10] = molecular target: human Peroxisome Proliferator-activated Receptor delta (PPARd), PPARD (gene 5467) (UniProt Q03181); assay: ATG_PPARd_TRANS: Attagene TRANS-FACTORIAL HepG2 Assay for human Peroxisome Proliferator-activated Receptor delta (PPARd) (AID 2283002; active means hit-call score of the fitted dose curve at least 0.9, where 1 is the maximum)
Chain of human Peroxisome Proliferator-activated Receptor delta (PPARd), PPARD (gene 5467) (Q03181 whole entry, looked up, the tested form may be a part): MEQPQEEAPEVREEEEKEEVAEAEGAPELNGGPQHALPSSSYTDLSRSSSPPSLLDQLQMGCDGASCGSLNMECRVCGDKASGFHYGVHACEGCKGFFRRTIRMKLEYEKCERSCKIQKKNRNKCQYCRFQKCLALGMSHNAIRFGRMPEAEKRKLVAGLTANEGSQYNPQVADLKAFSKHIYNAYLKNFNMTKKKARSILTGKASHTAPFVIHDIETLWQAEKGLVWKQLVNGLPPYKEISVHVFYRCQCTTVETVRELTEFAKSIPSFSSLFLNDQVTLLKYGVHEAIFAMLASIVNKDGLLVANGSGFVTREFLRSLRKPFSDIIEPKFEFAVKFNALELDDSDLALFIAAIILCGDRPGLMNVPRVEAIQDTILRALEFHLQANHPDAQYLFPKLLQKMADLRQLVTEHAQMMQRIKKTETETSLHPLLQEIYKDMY
Outline: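 Measured quantity: GAL4-UAS reporter transcript induction in HepG2 after 24 h chemical dosing, with NR-Gal4 chimeras supplied by transient transfection. Detection by RT-PCR and capillary electrophoresis; upward fit against DMSO.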

[11] = read-out: Intercellular Adhesion Molecule 1 (ICAM1), ICAM1 (gene 3383); assay: BSK_3C_ICAM1: BioMAP Diversity Plus: 3C Assay for Intercellular Adhesion Molecule 1 (ICAM1) Biomarker Activity (AID 2283003); settings: primary human endothelial cells (HUVEC); actives raise or lower the signal
Outline: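 HUVEC primary cells stimulated under 3C conditions; ICAM1 measured by ELISA 24 h after compound dosing. Curves fitted bidirectionally against the DMSO baseline. Overt cytotoxicity checked by SRB staining of parallel cultures.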

[12] = BSK_3C_Proliferation: Cell Proliferation Assessment in the BioMAP Diversity Plus: 3C Assay (AID 2283006); settings: primary human endothelial cells (HUVEC);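 on AC50: potency may reflect either rise or fall in cell number versus DMSO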
Outline: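 Subconfluent HUVEC (3C system) cultured with chemical; relative cell number read at 48 h by sulforhodamine B total-protein staining (0.1% SRB after 10% TCA fixation, 560 nm). Bidirectional fit relative to DMSO.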

[13] = molecular target: Peroxisome proliferator-activated receptor gamma (Homo sapiens) (UniProt P37231); assay: ATG_PPARg_TRANS: Attagene TRANS-FACTORIAL HepG2 Assay for human Peroxisome Proliferator-activated Receptor-gamma (PPARg) (AID 2283007; active means hit-call score of the fitted dose curve at least 0.9, where 1 is the maximum)
Chain of Peroxisome proliferator-activated receptor gamma (Homo sapiens) (P37231 whole entry, looked up, the tested form may be a part): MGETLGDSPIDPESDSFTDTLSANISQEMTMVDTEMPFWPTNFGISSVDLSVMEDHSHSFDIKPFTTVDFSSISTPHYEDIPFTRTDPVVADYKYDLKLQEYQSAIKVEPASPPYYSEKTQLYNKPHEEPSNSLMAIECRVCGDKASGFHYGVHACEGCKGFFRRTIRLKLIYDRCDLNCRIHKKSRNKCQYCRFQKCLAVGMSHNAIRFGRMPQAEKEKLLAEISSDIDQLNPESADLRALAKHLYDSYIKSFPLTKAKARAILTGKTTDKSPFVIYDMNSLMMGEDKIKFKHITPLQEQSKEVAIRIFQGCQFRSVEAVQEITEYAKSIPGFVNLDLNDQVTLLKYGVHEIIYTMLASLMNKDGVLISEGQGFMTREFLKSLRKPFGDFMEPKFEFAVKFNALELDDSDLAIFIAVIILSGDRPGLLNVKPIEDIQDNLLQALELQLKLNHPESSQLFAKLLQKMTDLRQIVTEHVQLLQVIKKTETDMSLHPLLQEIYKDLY
Outline: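 HepG2 cells are transiently transfected with GAL4-UAS reporter units driven by chimeric NR-Gal4 fusions and dosed for 24 h. Reporter mRNA is quantified by RT-PCR, 6-FAM labelling, HpaI digestion and capillary electrophoresis. Induction is scored against DMSO.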

[14] = ATG_NF_kB_CIS: Attagene CIS-FACTORIAL HepG2 Assay for human Nuclear Factor Kappa B (NF-kB) (AID 2282991); settings: HepG2 Attagene cis-factorial NF-kB reporter mRNA; actives raise or lower the signal
Outline: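 HepG2 cells transfected with cis-promoter-driven reporter units, so endogenous transcription factor activity is measured. Reporter mRNA quantified 24 h after dosing by RT-PCR and capillary electrophoresis, with bidirectional fitting against DMSO.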

[15] = molecular target: human Retinoic Acid Receptor beta (RARb), RARB (gene 5915) (UniProt P10826); assay: ATG_RARb_TRANS: Attagene TRANS-FACTORIAL HepG2 Assay for human Retinoic Acid Receptor beta (AID 2283004; active means hit-call score of the fitted dose curve at least 0.9, where 1 is the maximum)
Chain of human Retinoic Acid Receptor beta (RARb), RARB (gene 5915) (P10826 whole entry, looked up, the tested form may be a part): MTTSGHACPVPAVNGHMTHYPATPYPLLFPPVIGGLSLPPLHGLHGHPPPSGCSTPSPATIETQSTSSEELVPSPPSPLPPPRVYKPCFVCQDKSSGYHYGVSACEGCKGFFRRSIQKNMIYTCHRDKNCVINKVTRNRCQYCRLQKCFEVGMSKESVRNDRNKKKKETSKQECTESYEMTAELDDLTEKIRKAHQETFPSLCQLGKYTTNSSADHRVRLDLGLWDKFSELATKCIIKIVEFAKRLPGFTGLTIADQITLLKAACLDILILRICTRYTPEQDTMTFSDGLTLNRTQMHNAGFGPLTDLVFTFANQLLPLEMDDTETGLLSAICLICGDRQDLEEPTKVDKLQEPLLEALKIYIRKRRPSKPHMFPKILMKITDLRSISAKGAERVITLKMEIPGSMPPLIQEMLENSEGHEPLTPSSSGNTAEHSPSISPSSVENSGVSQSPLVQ
Outline: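 HepG2, transient MRTU transfection, NR–Gal4 chimera, 24 h treatment; RT-PCR plus CE fluorescence detection of reporter mRNA; gain of signal vs DMSO.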

[16] = molecular target: Retinoic acid receptor alpha (Homo sapiens) (UniProt P10276); assay: ATG_RARa_TRANS: Attagene TRANS-FACTORIAL HepG2 Assay for human Retinoic Acid Receptor alpha (RARa) (AID 2283005; active means hit-call score of the fitted dose curve at least 0.9, where 1 is the maximum)
Chain of Retinoic acid receptor alpha (Homo sapiens) (P10276 whole entry, looked up, the tested form may be a part): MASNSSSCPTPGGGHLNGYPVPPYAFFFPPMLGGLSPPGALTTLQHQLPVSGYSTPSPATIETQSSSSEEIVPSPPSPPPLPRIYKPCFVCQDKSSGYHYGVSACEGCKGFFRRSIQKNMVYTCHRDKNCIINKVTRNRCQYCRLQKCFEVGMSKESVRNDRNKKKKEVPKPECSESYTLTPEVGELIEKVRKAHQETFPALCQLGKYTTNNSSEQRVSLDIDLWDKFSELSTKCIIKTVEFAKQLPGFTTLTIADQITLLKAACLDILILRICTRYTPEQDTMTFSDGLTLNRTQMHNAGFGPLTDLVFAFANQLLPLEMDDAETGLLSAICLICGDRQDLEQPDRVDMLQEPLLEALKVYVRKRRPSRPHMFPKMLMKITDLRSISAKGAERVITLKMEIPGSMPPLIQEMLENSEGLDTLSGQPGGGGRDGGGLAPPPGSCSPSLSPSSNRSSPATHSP
Outline: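 HepG2 cells transiently transfected with multiple reporter units expressing chimeric RARα-GAL4 fusion, with GAL4-UAS-driven reporters. After 24 h compound exposure, reporter mRNA induction quantified by RT-PCR and capillary electrophoresis with fluorescent labeling; gain-of-signal fitted relative to DMSO control.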

[17] = molecular target: Nuclear receptor subfamily 1 group I member 2 (Homo sapiens) (UniProt O75469); assay: ATG_PXR_TRANS: Attagene TRANS-FACTORIAL HepG2 Assay for human Pregnane X Receptor (PXR) (AID 2283008; active means hit-call score of the fitted dose curve at least 0.9, where 1 is the maximum)
Chain of Nuclear receptor subfamily 1 group I member 2 (Homo sapiens) (O75469 whole entry, looked up, the tested form may be a part): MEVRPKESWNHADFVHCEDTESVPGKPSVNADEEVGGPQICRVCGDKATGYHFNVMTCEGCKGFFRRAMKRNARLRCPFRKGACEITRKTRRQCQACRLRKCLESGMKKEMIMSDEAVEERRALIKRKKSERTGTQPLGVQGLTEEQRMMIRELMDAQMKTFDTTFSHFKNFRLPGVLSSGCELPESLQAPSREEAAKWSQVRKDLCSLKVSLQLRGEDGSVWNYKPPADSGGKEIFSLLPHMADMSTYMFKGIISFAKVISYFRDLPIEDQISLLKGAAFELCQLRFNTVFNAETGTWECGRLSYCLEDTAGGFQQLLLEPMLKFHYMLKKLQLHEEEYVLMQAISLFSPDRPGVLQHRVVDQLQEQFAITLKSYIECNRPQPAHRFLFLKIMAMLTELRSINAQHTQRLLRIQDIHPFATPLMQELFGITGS
Outline: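 Measures mRNA induction of a GAL4-UAS-driven reporter in human HepG2 cells transiently expressing PXR fused to Gal4, following 24 h treatment. DMSO served as negative control and baseline.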

[18] = molecular target: human Retinoic Acid Receptor gamma (RARg), RARG (gene 5916) (UniProt P13631); assay: ATG_RARg_TRANS: Attagene TRANS-FACTORIAL HepG2 Assay for human Retinoic Acid Receptor gamma (RARg) (AID 2283009; active means hit-call score of the fitted dose curve at least 0.9, where 1 is the maximum)
Chain of human Retinoic Acid Receptor gamma (RARg), RARG (gene 5916) (P13631 whole entry, looked up, the tested form may be a part): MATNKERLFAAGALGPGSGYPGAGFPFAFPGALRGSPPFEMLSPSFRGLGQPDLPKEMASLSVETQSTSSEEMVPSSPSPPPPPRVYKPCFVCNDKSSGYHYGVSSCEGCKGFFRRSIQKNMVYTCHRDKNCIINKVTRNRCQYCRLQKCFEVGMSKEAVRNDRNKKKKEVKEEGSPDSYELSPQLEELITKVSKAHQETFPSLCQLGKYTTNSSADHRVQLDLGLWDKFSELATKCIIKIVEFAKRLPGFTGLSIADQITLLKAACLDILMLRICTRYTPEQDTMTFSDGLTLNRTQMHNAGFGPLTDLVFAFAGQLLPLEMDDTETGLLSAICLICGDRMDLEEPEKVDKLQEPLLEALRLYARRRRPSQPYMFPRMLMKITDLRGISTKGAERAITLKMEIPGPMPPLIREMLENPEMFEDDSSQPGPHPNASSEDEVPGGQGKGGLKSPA
Outline: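 HepG2 transiently transfected with GAL4-UAS reporter units and chimeric NR-Gal4 constructs; 24 h compound exposure. Reporter mRNA quantified by RT-PCR, FAM labeling, HpaI digestion and capillary electrophoresis; gain-of-signal versus DMSO.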

[19] = molecular target: human RAR-related Orphan Receptor beta (RORb), RORB (gene 6096) (UniProt Q92753); assay: ATG_RORb_TRANS: Attagene TRANS-FACTORIAL HepG2 Assay for human RAR-related Orphan Receptor beta (RORb) (AID 2283010; active means hit-call score of the fitted dose curve at least 0.9, where 1 is the maximum)
Chain of human RAR-related Orphan Receptor beta (RORb), RORB (gene 6096) (Q92753 whole entry, looked up, the tested form may be a part): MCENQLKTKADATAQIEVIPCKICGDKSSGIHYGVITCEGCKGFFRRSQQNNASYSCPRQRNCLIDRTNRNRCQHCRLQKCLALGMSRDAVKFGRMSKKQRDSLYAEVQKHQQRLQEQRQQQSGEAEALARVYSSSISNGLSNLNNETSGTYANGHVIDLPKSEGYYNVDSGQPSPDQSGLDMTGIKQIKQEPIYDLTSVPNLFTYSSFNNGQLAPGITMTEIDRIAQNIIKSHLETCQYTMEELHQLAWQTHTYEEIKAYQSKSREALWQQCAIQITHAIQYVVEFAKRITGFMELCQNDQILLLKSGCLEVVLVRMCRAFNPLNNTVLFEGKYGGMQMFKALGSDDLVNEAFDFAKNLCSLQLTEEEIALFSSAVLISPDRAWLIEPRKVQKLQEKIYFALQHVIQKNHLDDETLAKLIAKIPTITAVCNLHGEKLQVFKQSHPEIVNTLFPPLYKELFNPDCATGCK
Outline: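 HepG2 cells transiently transfected with GAL4-UAS reporter units expressing chimeric NR-Gal4 protein; reporter mRNA measured 24 h after dosing by RT-PCR, 6-FAM labelling and capillary electrophoresis. Gain-of-signal fitted relative to DMSO baseline.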

Measured: AC50

CCOP(=O)(OCC)Oc1cc(C)nc(C(C)C)n1
not listed: [14] | [15] | [16] | [17] | [18] | [19]
inactive: all other assays above

C=C(C)[C@H]1Cc2c(ccc3c2O[C@@H]2COc4cc(OC)c(OC)cc4[C@@H]2C3=O)O1
active: [14] 0.063 µM | [3] 0.00527 µM | [4] 0.0306 µM | [6] 8.69 µM | [7] 7.25 µM | [8] 20 µM | [9] 20 µM | [12] 1.36 µM
not listed: [5] | [19]
inactive: all other assays above

CCc1cccc(CC)c1N(COC)C(=O)CCl
active: [2] 2.68 µM | [3] 3.31 µM | [4] 3.21 µM | [8] 31.4 µM | [9] 22.4 µM | [12] 28.5 µM | [13] 1.79 µM
not listed: [5] | [15] | [16] | [19]
inactive: all other assays above

CC(C)=CC1C(C(=O)OCN2C(=O)C3=C(CCCC3)C2=O)C1(C)C (configuration not stated)
active: [3] 16.2 µM | [4] 35.4 µM | [6] 12.7 µM | [7] 15.5 µM | [8] 14.4 µM | [12] 15.6 µM | [13] 50 µM | [17] 40.2 µM
inactive: [1] | [2] | [5] | [9] | [11] | [19]

Nc1c(Cl)cc([N+](=O)[O-])cc1Cl
active: [1] 50 µM | [14] 59.5 µM | [3] 41.1 µM | [4] 50 µM
not listed: [5] | [18] | [19]
inactive: all other assays above

C#CCC1=C(C)C(OC(=O)C2C(C=C(C)C)C2(C)C)CC1=O (configuration not stated)
active: [1] 80 µM | [2] 68.1 µM | [3] 13.2 µM | [4] 44.5 µM | [5] 80.1 µM | [12] 28.8 µM | [13] 28 µM | [17] 3.12 µM
not listed: [14] | [19]
inactive: all other assays above
